Data from PubChem BioAssay AID651815 (National Center for Advancing Translational Sciences (NCATS), 2012).
“And” between values parts separate entries of the source, which are not always exact repeats. Equal entries are not always repeated. The campaign covered roughly 2,100 compounds. About 1,100 (52%) were called active. Roughly 29% stayed inconclusive and do not appear here. Calls come from the whole dose curve; as a rule, active = well fitted inhibition curve with a large enough effect; inconclusive = small, poorly fitted or top-dose-only effect; inactive = no such curve, though single readings can be large or run the other way. The set was probably picked from earlier hits. The list shows a part of the results.

Molecular target: DNA dC->dU-editing enzyme APOBEC-3F (Homo sapiens) (UniProt Q8IUX4)
Sequence (Q8IUX4 whole entry, looked up): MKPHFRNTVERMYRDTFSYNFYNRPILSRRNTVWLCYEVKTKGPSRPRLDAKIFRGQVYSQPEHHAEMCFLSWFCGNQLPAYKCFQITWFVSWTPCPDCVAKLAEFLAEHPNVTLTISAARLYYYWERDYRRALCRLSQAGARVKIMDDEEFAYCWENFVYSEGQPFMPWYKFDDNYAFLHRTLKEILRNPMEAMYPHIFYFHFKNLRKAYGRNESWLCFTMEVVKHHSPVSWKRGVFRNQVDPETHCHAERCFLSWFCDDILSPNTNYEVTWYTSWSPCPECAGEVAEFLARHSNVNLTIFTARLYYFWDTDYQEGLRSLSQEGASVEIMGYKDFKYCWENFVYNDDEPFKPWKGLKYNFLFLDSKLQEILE
Assay: qHTS for inhibitors of Vif-A3F interactions: Cherry picks counterscreen; note: nearly all actives have a fitted effect of over 65% in size
Details: HeLa A3F-eYFP/Vif cells, eYFP fluorescence, 24 h; series mostly up to 46.1 µM
Method in brief: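 HeLa cells stably expressing A3F-eYFP and Vif, cultured overnight, then treated 24 h at 37 degrees C with compounds at several concentrations; yellow fluorescence (488 nm Ex/500-530 nm Em) imaged on Acumen; MG132 positive control.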
Potency is the fitted concentration of half-maximal effect.

Structure (SMILES)	Potency
O=C(Nc1ccc(N2CCOCC2)cc1)c1cccc2ccccc12	15.8 µM (active)
COc1ccccc1OCC(=O)NNC(=O)Nc1ccc(Cl)cc1	15.8 µM (active)
Nc1ccc(/C=C/c2cc(Cl)nc3ccccc23)cc1	23.1 µM (active)
CCOC(=O)c1[nH]c(C)c(C(=O)Nc2ccccc2F)c1C	3.14 µM (active)
Cn1cc(C2=C(c3ccc(Cl)cc3Cl)C(=O)NC2=O)c2ccccc21	14.6 µM (active) and 20.6 µM (active)
COc1ccccc1CCC(=O)Nc1ccc2c(c1)c(=O)n(C)n2Cc1ccc(F)cc1	15.8 µM (active)
Cc1cc(Br)ccc1SCC(=O)OC/C(O)=C(\C#N)c1nc2ccccc2[nH]1	inactive
Cc1ccccc1NCC(=O)N=Nc1c(O)[nH]c2ccc([N+](=O)[O-])cc12	inactive
Cc1noc(C)c1COc1ccc(C(=O)NNC(=O)c2ccccc2F)cc1	9.94 µM (active)
COc1ccc(NC(=O)C2Cc3c(-c4cccc(C(C)=O)c4)ccnc3O2)cn1 (configuration not stated)	3.14 µM (active)
O=C(NCc1ccccc1)C1Cc2c(-c3cccc(F)c3)ccnc2O1 (configuration not stated)	2.8 µM (active)
CCOC(=O)c1cc2n(c1N)-c1ccccc1C2=O	18.4 µM (active)
CN(C)c1ccc(C=C2SC(=S)NC2=O)cc1	7.04 µM (active)
C[C@]12CCC[C@H](O1)c1c(cc3c(c1O)C(=O)c1c(O)cc(O)cc1C3=O)O2	20.6 µM (active)
Cc1cccc(C(=O)Nc2nnc(C3=COCCO3)o2)c1	inactive
COc1cccc2nccc(/C=C/c3ccc(N(C)C)cc3)c12	20.6 µM (active)
CC(C)n1cc(NC(=O)c2cc(-c3ccccc3)on2)cn1	3.53 µM (active)
O=C(Nc1ccccc1OC(=O)c1ccccc1)c1ccccc1	15.8 µM (active)
O=c1[nH]c2cc(Br)cnc2nc1/C=C(\O)c1ccc(F)cc1	18.4 µM (active)
O=S(=O)(Nc1nc2ccccc2nc1N1CCc2ccccc2C1)c1ccc(Br)cc1	23.1 µM (active)
Cc1ccc2nc3c(cc(S(=O)(=O)c4ccccc4)c(=N)n3Cc3ccco3)c(=O)n2c1	inactive
CSc1nc2ccccc2cc1/C=C(\C#N)c1cccc(C)c1	11.2 µM (active)
O=[N+]([O-])c1ccc(N2CCN(Cc3ccccc3)CC2)c2c1no[n+]2[O-]	15.8 µM (active)

Structure (SMILES)	Potency
Cc1cccc(/C=C/C(=O)c2ccc([N+](=O)[O-])o2)c1	4.98 µM (active)
COc1ccc(-c2nc3c4ccccc4ccn3c2Cc2ccsc2)cc1OC	inactive
CNc1ccc(/C=C/c2ccnc3ccccc23)cc1	20.6 µM (active)
O=C(Nc1ccc(Cl)cn1)c1cccc(S(=O)(=O)N2CCCCCC2)c1	inactive
Fc1ccc(COc2ccc3ccccc3c2CNc2nn[nH]n2)cc1	19.8 µM (active)
CS(=O)(=O)N1N=C(c2ccccc2)CC1c1ccc2c(c1)OCO2 (configuration not stated)	14 µM (active)
COc1ccc(C(C)(O)c2nc(-c3ccccc3OC)cs2)cc1 (configuration not stated)	12.5 µM (active)
CN1C(=O)/C(=C\c2ccc(N(C)C)cc2)OC1=S	1.98 µM (active)
Cc1ccc(NC(=O)C(=Cc2ccc(C(=O)O)cc2)C(=O)Nc2ccc(C)cc2C)c(C)c1	3.53 µM (active)
O=C(NCc1ccco1)C1Cc2c(-c3cccc(F)c3)ccnc2O1 (configuration not stated)	2.8 µM (active)
CCN(CC)C(=O)Cn1c(=O)n(-c2ccccc2)c(=O)c2c3c(sc21)CCC3	23.1 µM (active)
COc1ccc2nc(N3C(=O)/C(=C/c4ccccc4)NC3=S)sc2c1	13 µM (active)
C[n+]1cc(C(=O)N2CCCCC2)ccc1/C=C/c1c[nH]c2ccccc12	11.2 µM (active)
CC(=O)c1c(C)oc2c1cc(NS(=O)(=O)c1ccc(Br)cc1)c1ccccc12	2.91 µM (active)
C/C(=N\NC(=O)c1cc(-c2ccncc2)nc2ccccc12)c1ccc(N2CCOCC2)cc1	inactive
N#Cc1ccc(/C=C\c2nccc3c2[nH]c2ccccc23)cc1	15.8 µM (active)
CCOC(=O)c1ccc(NC(=O)CSc2nc(-c3cccs3)cc(C(F)(F)F)c2C#N)cc1	16.4 µM (active)
Cc1ccc2nc(/C(C#N)=C/c3ccc(-c4cccc(Cl)c4)o3)[nH]c2c1	8.2 µM (active)
Cc1ccc(N=Cc2c(O)n(-c3nccs3)c(=O)c3ccccc23)c(C)c1	inactive
CCOc1ccccc1Oc1nc(C)nc2c1oc1ccccc12	2.31 µM (active)
NC(=S)N/N=C/c1cccc(O)c1O	inactive
Cc1cccc(N2CCN(Cc3cn(C)nc3-c3ccccc3F)CC2)n1	6.27 µM (active)
CCOC(=O)N1CCC(Nc2nc3ccccc3n3nnnc23)CC1	18.4 µM (active)

Structure (SMILES)	Potency
CCC(C)n1c(NC(=O)c2ccccc2)c(C#N)c2nc3ccccc3nc21 (configuration not stated)	18.4 µM (active)
c1ccc(-c2cnn3c(-c4ccccc4)c(-c4ccccc4)nc3n2)cc1	0.461 µM (active)
Cc1cc(N(C)C)c(C)cc1/C=C/c1ccnc2ccccc12	8.2 µM (active)
CCc1ccc2nc(SCC(=O)N3CC(=O)Nc4ccccc43)c(C#N)cc2c1	14 µM (active)
Cc1c(N2C(=O)/C(=C/c3ccc(N(C)C)cc3)N(C)C2=S)c(=O)n(-c2ccccc2)n1C	20.6 µM (active)
CCn1ncc(/C=N\NC(=O)c2csc3ccccc23)c1C	2.5 µM (active)
COc1cc(C(=O)Nc2ccc3c(c2)ncn3C)cc(OC)c1OC	5.59 µM (active)
N#CCSc1ccccc1NC(=O)CN1C(=O)NC(CCc2ccccc2)C1=O (configuration not stated)	inactive
CCC(C)Sc1cc(-c2nc3ccccn3c2NC2CCCCC2)ccc1OC (configuration not stated)	inactive
Cc1nc2c3cc(F)ccc3n(Cc3ccccc3)c2s1	6.27 µM (active)
Cc1ccc(NC(=S)N/N=C2\CCCCC2C)cc1 (configuration not stated)	inactive
CN(C)c1ccc(/C=C/c2cc(N(C)C)nc3ccccc23)cc1	8.2 µM (active)
CC(C)OC(=O)c1cc(C(=O)c2cc(F)ccc2O)coc1=N	20.6 µM (active)
CC(C)(C)C(=O)c1sc2nc(-c3cccs3)cc(C(F)(F)F)c2c1N	1.84 µM (active)
O=C(N/N=C/c1cccs1)c1n[nH]c2c1CCC2	6.27 µM (active)
Cc1cc(OCC(=O)Nc2nnc(C3CC3)s2)ccc1Cl	inactive
Cc1sc2ncn(CC(=O)NCc3ccccc3)c(=O)c2c1C	inactive
S=C(Nc1cccc2ccccc12)NN1CCCCCC1	inactive
N#C/C(=C\c1cccc(O)c1)c1nc2ccccc2o1	7.9 µM (active)
Cc1ccc(CN(C(=O)c2ccccc2F)c2ccccn2)o1	inactive
Cn1cc(/C=C2\SC(=O)N(c3ccccc3)C2=O)c2ccccc21	16.4 µM (active)
COc1cc2c3nnc(-c4ccccc4)c-3cn(Cc3ccccc3F)c2cc1OC	3.66 µM (active)
Oc1ccc(/C=N\Nc2nncc(-c3ccccc3)n2)cc1	19.8 µM (active)

Structure (SMILES)	Potency
CCOC(=O)COn1c(=O)c(-c2ccc(Br)cc2)[n+]([O-])c2ccccc21	inactive
O=C(Cc1ccccc1)N/N=C/c1ccc(-c2ccc([N+](=O)[O-])cc2)o1	15.8 µM (active)
CCN(CC)c1nc2cc(OC)ccc2cc1C#N	inactive
COc1ccccc1Nc1cc2cc(Br)ccc2c(=O)[nH]1	7.04 µM (active)
COc1ccc(C(=O)Nc2cccc(/C=C/c3nc4ccccc4c(=O)[nH]3)c2)cc1	15.8 µM (active)
Cc1ccc(NC(=O)CSc2n[nH]c(-c3ccccn3)n2)cc1	inactive
CCOC(=O)c1ccc(/C=C2/C=C(c3ccccc3)N(c3ccc(Cl)c(C(=O)O)c3)C2=O)cc1	20.6 µM (active)
Cc1ccc(CNC(=O)c2cccc(Nc3nc4ccccc4n4nnnc34)c2)cc1	20.6 µM (active)
N#Cc1c(C(F)(F)F)cc(-c2cccs2)nc1SCC(=O)Nc1ccc(Cl)cc1	7.31 µM (active)
CN1/C(=C/C=C(C#N)C#N)C(C)(C)c2ccccc21	2.91 µM (active)
CN(C)c1ccc(/C=C(\C#N)C(=O)Nc2nc3c(s2)CCN(Cc2ccccc2)C3)cc1	0.396 µM (active)
COc1ccc(C(=O)/C=C/Nc2ccc([N+](=O)[O-])cc2C)c(OC)c1	18.4 µM (active)
C=C(C)CNC(=S)NNC(=O)c1ccco1	inactive
O=C(/C=C/c1ccc([N+](=O)[O-])o1)NNC(=O)c1ccc(F)cc1	2.8 µM (active)
Cc1ccc(C=Nc2ccccc2C(N)=O)s1	3.96 µM (active)
COc1ccccc1-c1c(C#N)c(N)nc2c1CCc1ccccc1-2	3.14 µM (active)
N#Cc1cccc(NC(=O)CSc2ccc3c4c(cccc24)C(=O)c2ccccc2-3)c1	11.6 µM (active)
CCOC(=O)Cc1ccc(Nc2nc3cc(-c4sccc4C)sc3c(=O)n2C)cc1	3.96 µM (active)
COc1ccc(C)cc1NCc1cc(=O)oc2cc(-c3ccccc3)c(O)cc12	inactive
COc1cc(/C=C2\SC(=S)N(NC(=O)c3ccccc3OC)C2=O)ccc1O	inactive
Cc1c(C(=O)C(=O)N2CC=C(c3ccccc3)CC2)c2ccccc2n1C	2.5 µM (active)
O=C(Cc1nc2ccccc2[nH]c1=O)c1ccc(Cl)cc1	8.2 µM (active)
CNC(=S)N/N=C/c1ccc(N2CCOCC2)s1	inactive
